Results: PubChem BioAssay AID1508625 (Wald Lab, School of Medicine, Case Western Reserve …, 2021)

Assay: enhancers of NK cell killing of ovarian tumor cells, primary screen, imaging, OVCAR3, primary NK cells, calcein-AM imaging (AID 1508625);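 also: compound given to NK cells 16 h before adding targets at 1.5 to 1 ratio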
Details: OVCAR3 lysis by primary NK cells, at 5 µM; z-score: measured here: robust Z-score, single-point normalisation

Row | Compound | corrected activity, negative = more killing | z-score
1 | O=[N+]([O-])c1ccc(OCCCN2CCNCC2)cc1 | -3.62% | -2.02
2 | COc1ccc(C2=NN(c3nc(-c4ccc(OC)c(F)c4)cs3)C(c3ccco3)C2)cc1 (configuration not stated) | -2.68% | -1.01
3 | Cc1cc(Br)ccc1NC(=O)Cn1cnc2sc(C)c(S(=O)(=O)N3CCN(C)CC3)c2c1=O | -7.06% | -1.76
4 | CCC1=NN(C(=O)c2cccc(Cl)c2)C(O)(C(F)(F)F)C1 (configuration not stated) | -2.2% | -0.839
5 | CCOC(=O)Cc1c(C)nc2cc(-c3ccc(C(C)(C)C)cc3)[nH]n2c1=O | -7.93% | -2.37
6 | CCCCN(C)C(=O)c1cc2c(=O)n3cccc(C)c3nc2s1 | -6.29% | -1.78
7 | CC(=O)Nc1ccc(-n2c(C)ccc2C)c(C(=O)O)c1 | -2.26% | -1.01
8 | CC(C)c1ccc(OCC(=O)Nc2ccc3c(c2)OCCO3)cc1 | -2.45% | -0.869
9 | COC(=O)c1ccc(CN2CCN3CCCC3C2C2CCCCC2)cc1 (configuration not stated) | -2.78% | -1.21
10 | O=C(O)C1C2C=CC(O2)C1C(=O)Nc1ccccc1C(F)(F)F (configuration not stated) | -3.8% | -1.56
11 | Cc1cc(Cl)nc(Cl)c1C(=O)O | 0.175% | 0.0658
